# PubChem BioAssay (NCATS)
# Records with an inconclusive call do not appear. Values without a mark were called inactive. Activity calls are given as the source filed them. Calls follow the shape of the full dose curve. Numbered stars: 1 amine (or outer) side, 2 acyl side, 3 side chain; on linkers, the order of the positions; unused ones are H or OH. Bridge positions count the residues as written; N and C are the ends. Square brackets hold non-standard residues; d marks the D form. Peptide text beside a SMILES is read from it. I, II: the chains in the order shown. Actinocin(9to1) = Cc1c2oc3c(C)ccc(C(=O)[*:1])c3nc-2c(C(=O)[*:2])c(N)c1=O; NMeV = CN[C@H](C(=O)O)C(C)C; Sar = CNCC(=O)O
# Assay: A High-Content qHTS Against Drug Library for the Identification of Small Molecules that Inhibit DYT1 Early Onset Primary Dystonia-Associated Cell Pathology (AID 1645839)
# Conditions: HEK293 Flp-In EGFP-delE TorsinA, punctate imaging, 48 h; series mostly up to 46.1 µM; % pathology change, negative = correction: at the top concentration
# Source text: Nicole Calakos M.D., Ph.D.
# Duke University School of Medicine, Durham, NC
# In DYT1 dystonia due to delGAG in the TOR1A gene, there is a robust and widely replicated finding of TorsinA protein mislocalization caused when the mutant protein is in excess of the wildtype protein (1-7). Stable HEK293 cell lines were created that replicate this phenomenon. Inducible expression of an EGFP-hu delE TorsinA encoding cDNA causes pronounced punctate cellular distribution. […] This phenotypic difference in EGFP-huTorsinA fusion protein distribution serves as an indicator of cell pathology. […] RNAi screen results with the assay were validated in DYT1 patient cell phenotypes, intersected with a known dystonia gene, and led to discovery of new human genetic dystonia associations.
# The bioassay described herein is a high-content image screen with two readouts. The "%pathology" readout is the primary qHTS data channel, while the "cellcount" is the counterscreen qHTS channel. Desired active compounds are those that show inhibition in %pathology channel but no activity or minimal toxicity in cellcount readout.
# 1. Kustedjo, K., Bracey, M.H., and Cravatt, B.F. (2000). […] J. Biol. Chem. 275, 27933 - 27939.
# 2. Bragg, D.C., Kaufman, C.A., Kock, N., and Breakefield, X.O. (2004). Inhibition of N-linked glycosylation prevents inclusion formation by the dystonia-related mutant form of torsinA. Mol. Cell. Neurosci. 27, 417 - 426.
# 3. Gonzalez-Alegre, P., and Paulson, H.L. (2004). Aberrant Cellular Behavior of Mutant TorsinA Implicates Nuclear Envelope Dysfunction in DYT1 Dystonia. J. Neurosci. 24, 2593 - 2601.
# 4. Goodchild, R.E., and Dauer, W.T. (2004). Mislocalization to the nuclear envelope: an effect of the dystonia-causing torsinA mutation. Proc. Natl. Acad. Sci. U. S. A. 101, 847 - 852.
# 5. Kock, N., Allchorne, A.J., Sena-Esteves, M., Woolf, C.J., and Breakefield, X.O. (2006). RNAi blocks DYT1 mutant torsinA inclusions in neurons. Neurosci. Lett. 395, 201 - 205.
# 6. Hewett, J.W., Nery, F.C., Niland, B., Ge, P., Tan, P., Hadwiger, P., Tannous, B.A., Sah, D.W.Y., and Breakefield, X.O. (2008). siRNA knock-down of mutant torsinA restores processing through secretory pathway in DYT1 dystonia cells. Hum. Mol. Genet. 17, 1436 - 1445.
# 7. Calakos, N., Patel, V.D., Gottron, M., Wang, G., Tran-Viet, K.N., Brewington, D., Beyer, J.L., Steffens, D.C., Krishnan, R.R., and Zuchner, S. (2010). Functional evidence implicating a novel TOR1A mutation in idiopathic, late-onset focal dystonia. J. Med. Genet. 47, 646 - 650.
# 8. Rittiner* JE, Caffall* ZF, Hernandez-Martinez R, Sanderson SM, Pearson JL, Tsukayama KK, Liu AY, Xiao C, Tracy S, Shipman MK, Hickey P, Johnson J, Scott B, Stacy M, Saunders-Pullman R, Bressman S, Simonyan K, Sharma N, Ozelius LJ, Cirulli ET, Calakos N. Functional Genomic Analyses of Mendelian and Sporadic Disease Identify Impaired eIF2alpha Signaling as a Generalizable Mechanism for Dystonia. Neuron. 2016 Dec 21;92(6):1238-1251. doi: 10.1016/j.neuron.2016.11.012. Epub 2016 Dec 8. PMID: 27939583; PMCID: PMC5320521.
# High-content, High-throughput Drug Screening Assay
# The TorsinA mislocalization assay was modified from the previously published assay to accommodate compound testing in 1536 well format.1 Briefly, Flp-In T-REx 293 cells from Invitrogen in which a single copy of a cDNA is recombined into a specific genomic locus was used to create tetracycline-inducible expression of cDNA encoding either EGFP-hTOR1A (WT) or EGFP-delE hTOR1A (DYT1). WT and DYT1 cells were diluted to a concentration of 2 x 10^5 cells/mL in reduced serum media (DMEM High Glucose containing 1% tetracycline-tested FBS, 2 mM L-Glutamine, and 1% Penicillin/Streptomycin). 4 µl of WT cells and 4 µl of DTY1 cells were added to column 1 and columns 2-48, respectively, of a poly-D-lysine-coated, low base, black, clear bottom 1536 well plate (Corning, Corning, NY) using the BioRAPTR FRD Microfluidic Workstation (Beckman Coulter, Indianapolis, IN). The final cell number was 800 cells/well. […]
# Potency is read from the fitted curve at half-maximal effect.
SMILES,"% pathology change, negative = correction",Potency
CN(C)CCOc1ccccc1Cc1ccccc1,-20.5%,–
CN(C)CC/C=C1/c2ccccc2COc2ccc(CC(=O)O)cc21,10.8%,–
CO/N=C1\CN(c2nc3c(cc2F)c(=O)c(C(=O)O)cn3C2CC2)CC1CN (stereo not given),15.8%,–
CC(=O)[C@H]1CC[C@H]2[C@@H]3C[C@H](C)C4=CC(=O)CC[C@]4(C)[C@H]3[C@@H](O)C[C@]12C,-17.5%,–
OCc1ccccc1O,2.62%,–
Oc1cc(O)c2c(c1)O[C@H](c1ccc(O)c(O)c1)[C@H](O)C2,-20.5%,–
CCCC(=O)Nc1ccc(OCC(O)CNC(C)C)c(C(C)=O)c1 (stereo not given),1.55%,–
CC(C)NC[C@@H](O)COc1cccc2ccccc12,-24.3%,–
Nc1nc2ncc(CNc3ccc(C(=O)N[C@@H](CCC(=O)O)C(=O)O)cc3)nc2c(=O)[nH]1,8.88%,–
Oc1ccc(Cl)c2cccnc12,-18.7%,–
CC(C)(Oc1ccc(Cl)cc1)C(=O)O,14.9%,–
CN1CCN(C(c2ccccc2)c2ccccc2)CC1,-4.68%,–
NC[C@H]1O[C@H](O[C@H]2[C@H](O)[C@@H](O[C@H]3O[C@H](CO)[C@@H](O)[C@H](N)[C@H]3O)[C@H](N)C[C@@H]2N)[C@H](N)[C@@H](O)[C@@H]1O,10.2% [at 19.1 µM],–
CC1(C)O[C@@H]2C[C@H]3[C@@H]4CCC5=CC(=O)CC[C@]5(C)[C@@]4(F)[C@@H](O)C[C@]3(C)[C@]2(C(=O)CCl)O1,-16.2%,–
CCCCCCCCCCCCCCNCCO,1.72%,–
COc1cc2c(cc1OC)C(C(C(=O)N(CCc1ccc(OC)c(OC)c1OC)CCc1ccc(OC)c(OC)c1OC)c1ccccc1)=NCC2 (stereo not given),-26.8%,–
CC1(C)O[C@@H]2[C@@H](CO[C@@]3(COS(N)(=O)=O)OC(C)(C)O[C@@H]23)O1,16.9%,–
CC(O)(P(=O)(O)O)P(=O)(O)O,14.5%,–
COC(=O)CCc1ccc(OCC(O)CNC(C)C)cc1 (stereo not given),15.1%,–
NC(CO)(CO)CO,3.07%,–

SMILES,"% pathology change, negative = correction",Potency
NCCc1ccn[nH]1,16.8%,–
CCN1CCCC1=O,6.86%,–
C[C@@H]1C[C@H]2[C@@H]3CCC4=CC(=O)C=C[C@]4(C)[C@@]3(F)[C@@H](O)C[C@]2(C)[C@H]1C(=O)CO,3.98%,–
C=C1C[C@H]2[C@@H]3C=C(C)C4=CC(=O)CC[C@]4(C)[C@H]3CC[C@]2(C)[C@@]1(OC(C)=O)C(C)=O,1.9%,–
Cc1c(N(C)CS(=O)(=O)O)c(=O)n(-c2ccccc2)n1C,14.7%,–
C[C@H]1[C@H](NC(=O)/C(=N/OC(C)(C)C(=O)O)c2csc(N)n2)C(=O)N1S(=O)(=O)O (stereo in doubt),0.516%,–
CCOC(=O)/C=C(C)/C=C/C=C(C)/C=C/c1c(C)cc(OC)c(C)c1C,-26.6%,–
C[C@H]1C[C@H]2[C@@H]3CCC4=CC(=O)C=C[C@]4(C)[C@@]3(Cl)[C@@H](O)C[C@]2(C)[C@@]1(O)C(=O)CO,-12.3%,–
CC[N+](CC)(CCNC(=O)C(=O)NCC[N+](CC)(CC)Cc1ccccc1Cl)Cc1ccccc1Cl,-8.16%,–
CC(=O)N/N=C/c1ccc([N+](=O)[O-])o1,-3.76%,–
CN(C)CC/C=C1\c2ccccc2Sc2ccc(Cl)cc21,–,12.6 µM (active)
"Cc1c2oc3c(C)ccc(C(=O)N[C@@H]4C(=O)N[C@H](C(C)C)C(=O)N5CCC[C@H]5C(=O)N(C)CC(=O)N(C)[C@@H](C(C)C)C(=O)O[C@@H]4C)c3nc-2c(C(=O)N[C@@H]2C(=O)N[C@H](C(C)C)C(=O)N3CCC[C@H]3C(=O)N(C)CC(=O)N(C)[C@@H](C(C)C)C(=O)O[C@@H]2C)c(N)c1=O (I: T[dV]P[Sar][NMeV] / II: T[dV]P[Sar][NMeV]; ester I:1-I:C, II:1-II:C; linker I:N-II:N via Actinocin(9to1))",-85.7%,–
CCN(CC)CCNC(=O)COc1ccc(Cl)cc1,-2.74%,–
Cc1ccnc(NS(=O)(=O)c2ccc(N)cc2)n1,-2.44%,–
COc1cc(/C=C/C(=O)O[C@H]2CC[C@]34C[C@]35CC[C@]3(C)[C@@H]([C@H](C)CCC=C(C)C)CC[C@@]3(C)[C@@H]5CC[C@H]4C2(C)C)ccc1O,8.88%,–
NC(=O)C(=O)N/N=C/c1ccc([N+](=O)[O-])o1,10.9%,–
CCCC(=O)O[C@]1(C(=O)CO)CC[C@H]2[C@@H]3CCC4=CC(=O)CC[C@]4(C)[C@H]3[C@@H](O)C[C@@]21C,13.3%,–
C[C@]12CCC(=O)C=C1CC[C@H]1[C@@H]3CC[C@](O)(C(=O)CO)[C@@]3(C)C[C@H](O)[C@@]12F,-1.46%,–
COc1cc(C(=S)N2CCOCC2)cc(OC)c1OC,1.66%,–
CCC(=O)c1c(O)cc(O)cc1O,-7.1%,–
